BaF3 tox: parental Ba/F3 viability inhibition as JAK2V617F counter-screen. CellTiter-Glo ATP luminescence. inhibition, % at 5.6 µM. 220,000 compounds, 1.1% hits;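 active means inhibition above a per-campaign cutoff, the mean inhibition of all tested compounds plus 3 SD, cut at about 27% in these data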;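 further: 0% = DMSO wells and 100% = JAK Inhibitor I control wells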
Ba/F3 V617F tox: lowers viability of Ba/F3 cells expressing EpoR and JAK2V617F; inhibition, % at 5.6 µM; 220,000 compounds, 1.1% hits; AID 1446; ATP luminescence;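 active means inhibition above the campaign mean plus 3 SD over all tested compounds, cut at about 24% in these data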;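 further: cytokine-independent growth of Ba/F3 cells driven by EpoR plus mutant JAK2; 0% = DMSO-treated cells and 100% = JAK inhibitor I control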
APP transl inh: APP translation inhibition; SH-SY5Y APP 5'UTR-luciferase reporter, luminescence; inhibition, % at 2 µM; 190,000 compounds, 0.82% hits; AID 1285;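 active means inhibition above a set limit, derived from the sample mean plus 3 SD, cut at about 45% in these data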
KLF5 inhibitor: inhibitors of KLF5 expression. DLD-1 KLF5 promoter-luciferase reporter, luminescence. inhibition, % at 5 µM. 290,000 compounds, 0.23% hits;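 active means inhibition above a per-plate limit of that plate's mean compound inhibition plus 3 SD, cut at about 60% in these data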;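 further: 0% = DMSO wells and 100% = LY294002 at 200 µM; higher means less KLF5 promoter-driven luciferase light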
IEC-6 tox: kills IEC-6 intestinal cells in KLF5 counter-screen; AID 1825; inhibition, % at 5 µM; IEC-6 cytotoxicity, luminescence viability; 290,000 compounds, 0.78% hits; in the data active means inhibition above about 22%;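 further: 0% = plate median of test compound wells and 100% = cytotoxic reference compound wells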
The depositor's hits bear a star; . = no result given. Sampled rows, rich in hits. Any-hit rate of the full collection: about 1.9%.

SMILES	BaF3 tox	Ba/F3 V617F tox	APP transl inh	KLF5 inhibitor	IEC-6 tox
O=C(N/N=C\c1c(O)ccc2ccccc12)c1ccc(Cn2cccn2)o1	7	10	63*	15	7
Cc1ccccc1NC(=O)C1CC(=O)OC12CCOC(C)(C)C2 (stereo not given)	1	-5	-2	-22	-7
O=C1c2cccc3c(N4CCCCC4)ccc(c23)C(=O)N1c1ccc(Cl)cn1	9	0	-18	3	0
COc1cccc(CN2CCN(Cc3ccc(OC)c(OC)c3)CC2CCO)c1 (stereo not given)	3	0	-11	-25	-5
CCCC(=O)Nc1ccc(C(=O)N/N=C/c2ccc([N+](=O)[O-])o2)cc1	4	2	96*	-18	1
COc1ccc(CCNc2ncnc3sccc23)cc1OC	69*	64*	-28	52	22
Cc1ccc(NC(=O)Cn2c(-c3ccc(F)cc3)cnc2SCC(=O)Nc2c(C)cccc2C)cc1	0	-3	10	2	7
Cc1cc(F)ccc1S(=O)(=O)NCC(c1cccnc1)N1CCc2ccccc21 (stereo not given)	.	.	.	0	8
Cn1nc(C(C)(C)C)cc1C(=O)NCc1cc(F)cc2c1OCOC2	57*	44*	.	-19	9
Cn1nc(-c2ccccn2)nc2c(=O)n(C)c(=O)nc1-2	105*	99*	59*	105*	99*
Cc1cccc(NC(=S)N/N=C/c2c[nH]c3ccccc23)c1	-1	-5	86*	5	12
Fc1ccc2[nH]c3c(N4CCc5ccccc5C4)ncnc3c2c1	55*	44*	.	-29	12
Cc1cc(C)nc(/N=C(\N)Nc2cccc(OCc3ccccc3)c2)n1	3	10	.	-2	17
CCOC(=O)C1CCCCN1C(=O)CCc1c(C)nc2cc(-c3ccccc3)nn2c1C (stereo not given)	3	-1	52*	-13	-3
Cc1cc(C)cc(Cn2ncc(Cl)c(Cl)c2=O)c1	3	-2	58*	-6	-4
CC(=O)N1/C(=C/c2ccc(N(C)C)cc2)C(=O)c2ccccc21	-8	2	81*	21	21
Clc1ccc2noc(-c3ccccc3)c2c1	-1	-4	47*	3	-2
COc1cc(Cl)ccc1S(=O)(=O)n1nc(C)cc1C	93*	-2	8	-13	2
NS(=O)(=O)c1ccc(NC(=O)c2cc(Cl)sc2Cl)cc1	.	.	.	-19	-11
COc1cc(/C=N/n2cnn(Cc3ccccc3Cl)c2=S)cc(OC)c1OC	6	3	1	8	3
O=C(Nc1ccc(SC(F)F)cc1)c1ccc(F)cc1	4	4	-107	-109	6
CCOC(=O)C1CCCN(S(=O)(=O)c2ccc(S(=O)(=O)N(CC)CC)cc2)C1 (stereo not given)	69*	52*	23	0	6
O=C(OCCN1C(=O)c2cccc3c(N4CCOCC4)ccc(c23)C1=O)c1cc(Cl)cc(Cl)c1	6	2	88*	-21	-9
CS(=O)(=O)N(CC(=O)NCCSCc1cccc(Cl)c1)c1ccccc1F	.	.	.	-19	-3
COc1ccc(/C=C/C(=O)NCC(=O)N/N=C/c2cccs2)cc1	.	.	.	-16	2
SMILES	BaF3 tox	Ba/F3 V617F tox	APP transl inh	KLF5 inhibitor	IEC-6 tox
CCCCOc1ccccc1NC(=O)Cn1c(-c2nonc2N)nc2ccccc21	9	2	90*	19	1
CN(C(=O)COC(=O)c1nc(-c2ccccc2)n(-c2ccccc2)n1)C1CCS(=O)(=O)C1 (stereo not given)	9	2	-8	-16	2
COc1cccc(Nc2nc(N)nc(CCl)n2)c1	-4	-4	.	20	3
Cc1cc(NC(=O)Cc2ccccc2)c2ccccc2n1	73*	39*	-6	-13	11
O=C(Nc1ccc(S(=O)(=O)N2CCCC2)cc1)c1ccc([N+](=O)[O-])cc1	.	.	.	-13	7
CC(=O)C1=NN(c2ccccc2)C(c2cccs2)N1c1ccccc1 (stereo not given)	43*	22	10	-41	-3
CS(=O)(=O)N1N=C(c2cccs2)CC1c1ccco1 (stereo not given)	4	-1	16	-4	-2
COc1ccccc1Oc1ccc(S(=O)(=O)N2CCOCC2)cc1S(=O)(=O)N1CCOCC1	5	-3	3	8	-4
Oc1c(C(Nc2ccccn2)c2cccnc2)cc(Cl)c2cccnc12 (stereo not given)	4	-4	30	3	1
CCc1nc2oc3ccc(C)cc3c(=O)c2cc1C(=O)OC	.	.	.	-109	-4
O=C(N/N=C(\c1ccccc1)c1cccnc1)c1ccc(O)cc1	.	.	.	-48	-4
Cc1oc2ccc(OS(C)(=O)=O)cc2c1C(=O)OC(C)C	85*	42*	-25	-12	-12
Cc1ccccc1CNC(=O)C1CCC(=O)N(C2CCCCCC2)C1 (stereo not given)	.	.	.	-19	-1
CC1SCC(NC(=O)c2ccc(Cl)cc2)CS1 (stereo not given)	46*	-3	.	-47	8
Cc1cc(C)n(CCNC(=O)c2ccco2)n1	.	.	.	-14	7
CCOc1ccc(-c2nnc(NC(=O)C3CCCC3)o2)cc1	.	.	.	-35	-7
CCNC(=O)Nc1ccc(OC)cc1OC	1	0	50*	-21	-2
COc1cc(C(=O)NC2=C(C#N)CCC2)cc(OC)c1OC	1	1	-13	-18	5
COc1ccc(OC(C)c2ccc(C#N)c(=O)[nH]2)cc1 (stereo not given)	6	2	15	-22	-1
CCOC(=O)c1ccccc1-c1csc(N)n1	53*	5	-9	-5	6
CC(C)c1nnc(NC(=O)c2nc(S(=O)(=O)Cc3ccc(F)cc3)ncc2Cl)s1	.	.	.	2	19
O=C(/C=C/c1ccccc1)c1ccc2c(c1)OCCCCO2	0	0	-147	-80	1
CCC1CN(C(=O)N2CCC(C(=O)NCc3ccc(OC)cc3OC)CC2)c2ccccc2O1 (stereo not given)	.	.	.	9	-4
CCOCCCNC(=O)c1ccc2c(c1)N=C(CC)c1cc(Br)ccc1S2	95*	92*	94*	74*	93*
O=c1[nH]c(-c2cccnc2)nc2sc(-c3ccccc3)cc12	6	-2	75*	-6	4
SMILES	BaF3 tox	Ba/F3 V617F tox	APP transl inh	KLF5 inhibitor	IEC-6 tox
CCCN1CCN(C(=S)Nc2ccccc2C(F)(F)F)CC1	0	-4	-6	-1	1
Cc1ccc(C(=O)C[n+]2ccc(Cc3ccccc3)cc2)cc1	12	2	-12	-17	-3
O=C(O)Cc1c(C(=O)O)nnn1-c1ccc(Cl)cc1Cl	6	3	50*	-16	-4
CC1=CN2C(=N)/C(=C/c3ccc([N+](=O)[O-])o3)C(=O)N=C2S1	7	2	48*	-16	-21
Cc1cc(C[n+]2ncsc2N)c2ncccc2c1	-5	-1	.	-1	0
O=C(/C=C\c1ccco1)Nc1cc([N+](=O)[O-])ccc1F	43*	73*	94*	-39	-3
CCCCCCCC1CC(CSc2ncn[nH]2)OC1=O (stereo not given)	0	-1	49*	-21	5
CCCOC(=O)C(C)n1cnc2sc(C)c(C)c2c1=O (stereo not given)	46*	-6	10	-22	-1

Screens deposited in PubChem by several laboratories.
